Potency and outcome data for seven compounds are collected here from PubChem BioAssay (Tox21).

In experiment [1] the target is Aryl hydrocarbon receptor (Homo sapiens) (UniProt P35869). The experiment can be described thus: qHTS assay to identify small molecule that activate the aryl hydrocarbon receptor (AhR) signaling pathway (AID 743085).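 Note: HG2L7.5c1 human HepG2 liver cells with stably integrated DRE-driven firefly reporter; series mostly up to about 70 µM; nearly all actives have a fitted effect of over 15% in size.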 In outline:
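HepG2 cells (HG2L7.5c1) stably carrying a firefly luciferase reporter driven by 20 dioxin responsive elements were exposed to compound for 24 h at 37C after a 5 h settling period; luminescence rise (ONE-Glo) indicated activation.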
A general note: In qHTS, concentration-response curves come from the screen itself.

Experiment [2] in a line: qHTS assay to identify small molecule antagonists of the peroxisome proliferator-activated receptor gamma (PPARg) signaling pathway - cell viability counter screen (AID 743194). Note: nearly all actives have a fitted effect of over 55% in size. Note: potency is the fitted concentration of half-maximal effect. In a few lines: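 Viability was measured as CellTiter-Glo luminescence in GeneBLAzer PPARg UAS-bla HEK293H cells. These cells had been exposed 17 h at 37 C to compounds together with rosiglitazone at 50 nM final, with the beta-lactamase readout taken in the same wells.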

A short description of experiment [3]: qHTS assay for small molecule agonists of the antioxidant response element (ARE) signaling pathway (AID 743202; active = well fitted activation curve with a large enough effect in the signal ratio in the repeat runs, not every such curve was filed as active; the % refers to the signal ratio). In outline:
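An ARE-responsive beta-lactamase gene stably integrated in HepG2 cells serves as reporter. After 5 h plating and 16 h compound incubation at 37 C, fluorescence of the B/G FRET substrate was measured.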

Experiment [4] is described as follows: qHTS assay for small molecule agonists of the antioxidant response element (ARE) signaling pathway - cell viability counter screen (AID 743203; calls by dose curve; note: nearly all actives have a fitted effect of over 55% in size; note: potency is the fitted concentration of half-maximal effect). In outline: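 Cells (ARE-bla HepG2, 2,000/well) receive DMSO-dissolved compounds after a 5 hrs rest. Plates incubate 16 hrs at 37C/5% CO2. CellTiter-Glo luminescence is then recorded after 30 min at room temperature.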

Experiment [5] is described as follows: qHTS assay for small molecule activators of the heat shock response signaling pathway - cell viability counter screen (AID 743209). Note: nearly all actives have a fitted effect of over 50% in size. Note: potency is the fitted concentration of half-maximal effect. In outline:
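Quantitative HTS format, Tox21 10K library. HeLa cells carrying an HSE-driven beta-lactamase reporter were treated 5 h at 37 C, then assessed for viability by CellTiter-Glo luminescence.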

The nature of experiment [6]: qHTS assay to identify small molecule agonists of the peroxisome proliferator-activated receptor delta (PPARd) signaling pathway - cell viability counter screen (AID 743211). Note: nearly all actives have a fitted effect of over 55% in size. Note: potency is the fitted concentration of half-maximal effect. In outline:
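PPARd-bla HEK293H cells (UAS-beta-lactamase reporter) were treated with compounds for 17 h at 37 C. Viability was then read in the same wells by CellTiter-Glo luminescence after 30 min at room temperature.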

The nature of experiment [7]: qHTS assay to identify small molecule antagonists of the peroxisome proliferator-activated receptor delta (PPARd) signaling pathway - cell viability counter screen (AID 743213). Note: nearly all actives have a fitted effect of over 50% in size. Note: potency is the fitted concentration of half-maximal effect. In a few lines: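 CellTiter-Glo was added to PPARd-bla HEK293H wells following 17 h compound treatment in the presence of 300 nM L165041. Luminescence was recorded after 30 min at room temperature.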

The target in experiment [8] is Bile acid receptor (Homo sapiens) (UniProt Q96RI1). The experiment is described as follows: qHTS assay to identify small molecule antagonists of the farnesoid-X-receptor (FXR) signaling pathway (AID 743217; active = well fitted inhibition curve with a large enough effect in the signal ratio in the repeat runs, not every such curve was filed as active; the % refers to the signal ratio). In a few lines:
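Beta-lactamase reporter under UAS control in HEK 293T cells; compound exposure 16 h at 37 °C in the presence of chenodeoxycholic acid (50 uM final); signal from B/G FRET substrate after 2 h at room temperature.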

Experiment [9] has the same target. The experiment can be described thus: qHTS assay to identify small molecule agonists of the farnesoid-X-receptor (FXR) signaling pathway (AID 743220; active = well fitted activation curve with a large enough effect in the signal ratio in the repeat runs, not every such curve was filed as active; the % refers to the signal ratio). In a few lines: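 Beta-lactamase reporter under UAS control in GeneBLAzer FXR HEK 293T cells (5000/well) measured with LiveBLAzer FRET substrate after 2 h at room temperature. Compound exposure lasted 16 h at 37C.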

Experiment [10] in a line: qHTS assay to identify small molecule antagonists of the farnesoid-X-receptor (FXR) signaling pathway - cell viability counter screen (AID 743221; active = well fitted cell-killing curve with a large enough effect in the repeat runs, not every such curve was filed as active; note: nearly all actives have a fitted effect of over 50% in size; note: potency is the fitted concentration of half-maximal effect). In a few lines: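 FXR-UAS-bla HEK 293T cells were treated with test compounds plus chenodeoxycholic acid (50 uM final) for 16 h at 37 C. Cell viability in the same wells was then read as CellTiter-Glo luminescence after 30 min at room temperature.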

The nature of experiment [11]: qHTS assay to identify small molecule agonists of the vitamin D receptor (VDR) signaling pathway - cell viability counter screen (AID 743224). Note: series mostly up to about 63 µM; nearly all actives have a fitted effect of over 50% in size. In outline:
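VDR-bla cell line, quantitative HTS format; 16 h compound incubation (37C, 5% CO2); ATP-based CellTiter-Glo luminescence measured in the reporter assay wells.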

Experiment [12] is described as follows: qHTS assay to identify small molecule antagonists of the vitamin D receptor (VDR) signaling pathway - cell viability counter screen (AID 743225). Note: nearly all actives have a fitted effect of over 50% in size. Note: potency is the fitted concentration of half-maximal effect. In a few lines: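 VDR-bla HEK 293T cells, 4 h pre-incubation at 37C, then compound plus 1-alpha,25-dihydroxyvitamin D3 (3 nM final) for 16 h. After the beta-lactamase FRET read, CellTiter-Glo was added to the same wells; luminescence after 30 min at room temperature.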

The nature of experiment [13]: qHTS assay to identify small molecule agonists of the farnesoid-X-receptor (FXR) signaling pathway - cell viability counter screen (AID 743218). Note: nearly all actives have a fitted effect of over 45% in size. Note: potency is the fitted concentration of half-maximal effect. In a few lines: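 In GeneBLAzer FXR-UAS-bla HEK 293T cells, compounds act for 16 h at 37 C. Cell viability is then scored in the reporter wells by CellTiter-Glo, 30 min at RT, luminescence.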
Experiment [14] has as its target Peroxisome proliferator-activated receptor delta (Homo sapiens) (UniProt Q03181). The experiment is described as follows: qHTS assay to identify small molecule agonists of the peroxisome proliferator-activated receptor delta (PPARd) signaling pathway (AID 743212; calls by dose curve). In a few lines:
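HEK293H UAS-bla reporter cells, human PPARd system; compounds delivered in DMSO after 5 h plating, then at 37 C. Beta-lactamase FRET read, 2 h RT substrate step.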

The target in experiment [15] is Vitamin D3 receptor (Homo sapiens) (UniProt P11473). The experiment can be described thus: qHTS assay to identify small molecule antagonists of the vitamin D receptor (VDR) signaling pathway (AID 743223; active = well fitted inhibition curve with a large enough effect in the signal ratio in the repeat runs, not every such curve was filed as active; the % refers to the signal ratio; note: potency is the fitted concentration of half-maximal effect). In a few lines:
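VDR-bla cells were plated, incubated 4 h at 37C, then given compound and 1alpha,25-dihydroxyvitamin D3 (3 nM final). After 16 h at 37C, LiveBLAzer B/G FRET substrate was added for 2 h at room temperature and fluorescence read.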

Experiment [16] in a line: qHTS assay for small molecule activators of the heat shock response signaling pathway (AID 743210; active = well fitted activation curve with a large enough effect in the signal ratio in the repeat runs, with a control signal flat, not every such curve was filed as active; the % refers to the signal ratio;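 note: HeLa cells with beta-lactamase reporter driven by heat shock elements; series mostly up to about 63 µM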). In outline: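 In HSE-bla HeLa cells, 5 h compound incubation (37 C) precedes addition of LiveBLAzer B/G substrate; after 2.5 h at room temperature, fluorescence intensity indicates reporter induction.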
Experiment [17] can be described thus: qHTS assay to identify small molecule that activate the aryl hydrocarbon receptor (AhR) signaling pathway - cell viability counter screen (AID 743086). Note: series mostly up to about 70 µM; nearly all actives have a fitted effect of over 45% in size. In a few lines: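 Cytotoxicity counter screen: CellTiter-Fluor signal (30 min, 37 C) in 4000 HepG2 cells/well carrying the DRE-luciferase reporter, following 24 h compound exposure at 37 C.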
For experiment [18], the target named is Peroxisome proliferator-activated receptor gamma (Homo sapiens) (UniProt P37231). The experiment is described as follows: qHTS assay to identify small molecule agonists of the peroxisome proliferator-activated receptor gamma (PPARg) signaling pathway (AID 743094; active = well fitted activation curve with a large enough effect in the signal ratio in the repeat runs, not every such curve was filed as active; the % refers to the signal ratio). In a few lines:
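Stably transfected HEK293H cells (GeneBLAzer PPARg UAS-bla) were incubated with test substances for 17 h at 37C after a 5 h pre-incubation; beta-lactamase activity was then detected by FRET substrate fluorescence.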

The target is the same in experiment [19]. The experiment is described as follows: qHTS assay to identify small molecule antagonists of the peroxisome proliferator-activated receptor gamma (PPARg) signaling pathway (AID 743191; calls by dose curve; note: series mostly up to about 63 µM; nearly all actives have a fitted effect of over 30% in size). In a few lines: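 Beta-lactamase reporter under UAS control in HEK293H PPARg-bla cells; compound treatment 17 h at 37C. Read-out: fluorescence intensity after 1 h room-temperature incubation with LiveBLAzer B/G FRET substrate.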

Experiment [20] concerns the target Vitamin D3 receptor (Homo sapiens) (UniProt P11473). The experiment can be described thus: qHTS assay to identify small molecule agonists of the vitamin D receptor (VDR) signaling pathway (AID 743222; calls by dose curve). In outline: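 Agonist activity measured in VDR-bla reporter cells. Exposure 16 h, 37C, 5% CO2; detection by B/G FRET substrate, 2 h RT.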

Inconclusive results are not listed. Activity calls are given as the source filed them. Unless noted, calls come from the whole dose curve; as a rule, active = well fitted curve in the direction sought with a large enough effect in the repeat runs; inconclusive = weak or mixed curves; inactive = no such curve, though single readings can be large; an effect the other way counts as inactive or inconclusive.

Sequence of Vitamin D3 receptor (Homo sapiens) (P11473 whole entry, looked up): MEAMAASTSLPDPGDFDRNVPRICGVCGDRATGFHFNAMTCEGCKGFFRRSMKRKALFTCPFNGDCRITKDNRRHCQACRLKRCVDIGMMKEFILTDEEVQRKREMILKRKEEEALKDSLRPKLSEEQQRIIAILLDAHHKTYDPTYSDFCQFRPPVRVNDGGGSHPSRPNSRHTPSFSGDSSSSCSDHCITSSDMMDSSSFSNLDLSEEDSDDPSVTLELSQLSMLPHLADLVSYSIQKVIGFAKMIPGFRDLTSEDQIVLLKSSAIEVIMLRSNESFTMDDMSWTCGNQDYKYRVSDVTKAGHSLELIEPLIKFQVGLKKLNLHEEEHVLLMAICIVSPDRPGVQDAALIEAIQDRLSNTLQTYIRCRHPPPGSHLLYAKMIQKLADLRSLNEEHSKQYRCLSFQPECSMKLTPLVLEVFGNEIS
Sequence of Aryl hydrocarbon receptor (Homo sapiens) (P35869 whole entry, looked up): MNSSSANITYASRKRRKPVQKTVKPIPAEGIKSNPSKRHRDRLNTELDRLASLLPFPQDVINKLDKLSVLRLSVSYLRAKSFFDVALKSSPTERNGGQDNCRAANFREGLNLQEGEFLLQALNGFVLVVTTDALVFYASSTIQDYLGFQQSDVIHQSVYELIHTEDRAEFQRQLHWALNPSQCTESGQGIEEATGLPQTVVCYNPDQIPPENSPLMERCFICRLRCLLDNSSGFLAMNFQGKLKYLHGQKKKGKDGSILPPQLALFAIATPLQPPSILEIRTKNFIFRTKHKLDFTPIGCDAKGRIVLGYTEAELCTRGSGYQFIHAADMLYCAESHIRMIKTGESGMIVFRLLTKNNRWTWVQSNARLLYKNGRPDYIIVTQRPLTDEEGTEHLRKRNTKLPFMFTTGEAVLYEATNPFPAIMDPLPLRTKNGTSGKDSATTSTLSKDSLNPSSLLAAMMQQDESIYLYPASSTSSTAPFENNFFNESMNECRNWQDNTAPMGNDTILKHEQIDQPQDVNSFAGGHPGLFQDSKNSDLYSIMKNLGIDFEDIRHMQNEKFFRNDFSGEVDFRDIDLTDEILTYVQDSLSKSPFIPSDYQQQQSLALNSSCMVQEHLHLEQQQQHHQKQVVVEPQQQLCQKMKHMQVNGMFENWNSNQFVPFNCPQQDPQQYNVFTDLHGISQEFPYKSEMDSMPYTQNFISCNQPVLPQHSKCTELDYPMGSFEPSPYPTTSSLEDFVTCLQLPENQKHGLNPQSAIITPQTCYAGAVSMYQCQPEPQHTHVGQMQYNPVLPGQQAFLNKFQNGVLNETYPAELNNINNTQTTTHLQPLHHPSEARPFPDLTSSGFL
Sequence of Bile acid receptor (Homo sapiens) (Q96RI1 whole entry, looked up): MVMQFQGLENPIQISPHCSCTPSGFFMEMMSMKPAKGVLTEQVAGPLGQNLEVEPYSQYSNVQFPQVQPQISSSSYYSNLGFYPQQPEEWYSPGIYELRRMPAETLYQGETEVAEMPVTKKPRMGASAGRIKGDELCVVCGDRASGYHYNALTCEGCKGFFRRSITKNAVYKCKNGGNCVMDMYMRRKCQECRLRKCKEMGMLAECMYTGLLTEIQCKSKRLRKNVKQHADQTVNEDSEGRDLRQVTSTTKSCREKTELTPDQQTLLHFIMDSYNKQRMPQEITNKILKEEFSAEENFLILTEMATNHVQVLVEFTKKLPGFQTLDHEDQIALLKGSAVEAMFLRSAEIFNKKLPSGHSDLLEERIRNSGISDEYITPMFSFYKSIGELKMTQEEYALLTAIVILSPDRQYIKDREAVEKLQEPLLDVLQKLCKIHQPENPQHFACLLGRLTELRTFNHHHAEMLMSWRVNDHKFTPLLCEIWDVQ
Sequence of Peroxisome proliferator-activated receptor delta (Homo sapiens) (Q03181 whole entry, looked up): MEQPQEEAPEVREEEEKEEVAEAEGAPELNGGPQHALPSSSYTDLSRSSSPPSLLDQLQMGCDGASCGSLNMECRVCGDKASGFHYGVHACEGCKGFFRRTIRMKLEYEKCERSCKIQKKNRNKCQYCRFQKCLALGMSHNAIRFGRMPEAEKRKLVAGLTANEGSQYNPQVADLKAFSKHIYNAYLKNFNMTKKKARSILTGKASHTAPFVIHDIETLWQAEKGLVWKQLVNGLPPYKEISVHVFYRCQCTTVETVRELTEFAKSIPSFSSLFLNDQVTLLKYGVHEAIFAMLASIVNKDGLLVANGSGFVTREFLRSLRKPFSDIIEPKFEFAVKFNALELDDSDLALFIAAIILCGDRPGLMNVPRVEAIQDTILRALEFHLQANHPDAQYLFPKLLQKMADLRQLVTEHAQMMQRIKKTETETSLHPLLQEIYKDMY
Sequence of Peroxisome proliferator-activated receptor gamma (Homo sapiens) (P37231 whole entry, looked up): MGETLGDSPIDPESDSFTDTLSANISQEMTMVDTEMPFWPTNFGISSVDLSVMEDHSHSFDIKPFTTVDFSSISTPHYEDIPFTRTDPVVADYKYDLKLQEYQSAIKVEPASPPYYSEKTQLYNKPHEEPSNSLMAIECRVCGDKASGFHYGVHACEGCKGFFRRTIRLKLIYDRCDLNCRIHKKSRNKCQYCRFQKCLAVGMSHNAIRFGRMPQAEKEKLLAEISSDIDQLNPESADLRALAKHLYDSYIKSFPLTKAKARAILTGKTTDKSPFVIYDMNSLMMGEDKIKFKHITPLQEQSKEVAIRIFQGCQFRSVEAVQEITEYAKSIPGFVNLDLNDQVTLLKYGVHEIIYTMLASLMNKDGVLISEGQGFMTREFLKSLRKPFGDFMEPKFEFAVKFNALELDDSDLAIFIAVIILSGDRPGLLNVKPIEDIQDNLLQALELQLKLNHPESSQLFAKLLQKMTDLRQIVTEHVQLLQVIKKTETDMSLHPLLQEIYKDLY

`Oc1ccccc1`: the Potency entry in experiment [1], in experiment [2], in experiment [3], in experiment [4], in experiment [5] and in experiment [6] was “inactive” throughout. Also, the Potency result in [7], in [8], in [10], in [11] and in [12] was “inactive” each time. The compound was classed as inactive in [9].
Turning to `Cc1ccc(S(=O)(=O)O)cc1`, the Potency result in experiment [2], in [3], in experiment [4], in experiment [5], in experiment [6] and in experiment [7] was “inactive” throughout. Also, the Potency entry in experiment [13], in experiment [10], in experiment [11] and in [12] was “inactive” each time.
For the compound `CCN(Cc1c(F)cccc1Cl)c1c([N+](=O)[O-])cc(C(F)(F)F)cc1[N+](=O)[O-]`, the Potency entry in [1], in [2], in experiment [3], in experiment [4], in experiment [5] and in experiment [14] was “inactive” each time. Moreover, the Potency entry in experiment [15] and in experiment [11] was “inactive” throughout. Further, the Potency in experiment [6] was 17.4 µM (active); in [7] it was 17.4 µM (active); in [13] it was 19.5 µM (active); in experiment [10], 21.9 µM (active). Also, the outcome in experiment [9] was inactive.
As to `CN(C)CCOC(c1ccccc1)c1ccccc1`, the Potency result in [2], in [3], in [4], in [5], in experiment [6] and in experiment [7] was “inactive” each time. Also, the Potency result in experiment [10], in [11] and in experiment [12] was “inactive” each time. For the same compound, the call in experiment [16] was inactive.
Turning to `Nc1ccc2c(c1)CN1C(=O)c3ccccc3C1=N2`, the Potency entry in experiment [2], in experiment [4], in [5], in [6], in experiment [11] and in experiment [12] was “inactive” throughout. Besides, the result in experiment [16] and in experiment [9] was inactive.
As to `CCCCC(CC)C(=O)O` (stereo not drawn), the Potency entry in [17], in experiment [18], in experiment [19], in experiment [2], in [3] and in experiment [4] was “inactive” throughout. Moreover, the Potency result in [5], in experiment [6], in experiment [14], in experiment [7], in experiment [13] and in [10] was “inactive” throughout. Besides, the Potency entry in experiment [11] and in experiment [12] was “inactive” in each case. Besides, the compound was classed as inactive in experiment [16].
Take `C1CCC(C(CC2CCCCN2)C2CCCCC2)CC1` (stereo not drawn): the Potency entry in experiment [1], in [19] and in [20] was “inactive” each time. Besides, the Potency was 33.5 µM (active) in experiment [2]; 29.8 µM (active) in experiment [4]; 33.5 µM (active) in [5]; 26.6 µM (active) in experiment [6]; 23.7 µM (active) in experiment [13]; 21.3 µM (active) in [15]. The Potency in experiment [12] is 21.3 µM (active).
